Rows were chosen to be rich in hits. Some 2.6% of all compounds tested hit in one or more screens of this group.
TLR4-MyD88 inh: inhibitors of human TLR4-MyD88 binding; Toll-like receptor 4 (Homo sapiens), O00206; Cell-based TLR4-MyD88 binding inhibition assay; inhibition, % at 10 µM; hit rate 0.06% among 16,000; in the data active means inhibition above about 45%
PME-1 Maybridge: inhibitors of human PME-1 in Maybridge library; Protein phosphatase methylesterase 1 (Homo sapiens), Q9Y570; inhibition, % at 9 µM; hit rate 0.5% among 16,000; AID 2291, 2010; recombinant PME-1, FP-Rh probe fluorescence polarization; in the data active means inhibition above about 30%
Target sequence (Q9Y570 whole entry, looked up): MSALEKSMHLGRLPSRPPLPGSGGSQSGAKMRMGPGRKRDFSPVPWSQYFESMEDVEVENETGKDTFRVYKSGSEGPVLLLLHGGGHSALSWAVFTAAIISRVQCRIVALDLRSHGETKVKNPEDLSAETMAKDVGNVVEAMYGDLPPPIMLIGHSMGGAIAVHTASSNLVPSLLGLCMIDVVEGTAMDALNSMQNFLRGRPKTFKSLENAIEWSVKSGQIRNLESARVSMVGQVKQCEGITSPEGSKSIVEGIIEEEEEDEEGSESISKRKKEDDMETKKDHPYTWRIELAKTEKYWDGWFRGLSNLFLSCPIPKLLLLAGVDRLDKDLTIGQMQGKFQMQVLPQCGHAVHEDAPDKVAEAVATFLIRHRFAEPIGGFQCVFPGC
NOTCH agonist: agonists of NOTCH signaling; NOTCH signaling luciferase reporter cells, luminescence; activation, % at 2.5 µM; hit rate 0.4% among 15,000; AID 434982, 2010; in the data active means activation above about 2.2%
S1P1 agonist: activates the human S1P1 receptor; Sphingosine 1-phosphate receptor 1 (Homo sapiens), P21453; AID 1044, 2008; activation, % at 4.5 µM; hit rate 1.5% among 16,000; S1P1 agonist cell-based reporter assay; in the data active means activation above about 80%
OPRK1 antag MB: antagonists of human kappa opioid receptor OPRK1, Maybridge library | Kappa-type opioid receptor (Homo sapiens), P41145 | OPRK1 cells, antagonist mode, fluorescence readout | inhibition, % at 9 µM | hit rate 0.4% among 16,000 | AID 652031, 2013; in the data active means inhibition above about 50%
* = called active by the depositor; nt = not tested or not shown.

SMILES	TLR4-MyD88 inh	PME-1 Maybridge	NOTCH agonist	S1P1 agonist	OPRK1 antag MB
COc1ccc(/C(N)=N/OC(=O)c2ccccc2)cc1OC1CCCC1	3	-4	0	102*	15
CC(=O)Nc1cc([N+](=O)[O-])ccc1-n1cc(C)c(C(F)(F)F)n1	50*	-1	0	-3	0
CSc1ccc(C(F)(F)F)cc1NC=C(C#N)C#N	-2	3	0	89*	26
O=C(NNc1c([N+](=O)[O-])cc(C(F)(F)F)cc1[N+](=O)[O-])c1ccccc1-n1cccc1	-3	-8	-1	109*	-39
CSC(=NCc1sccc1CSc1ccc(Cl)cc1)NC#N	-1	4	-1	97*	-21
COc1ccccc1N1CCN(C(=O)C(C)N2CCCc3cc(C)ccc32)CC1 (configuration not stated)	-21	71*	-1	-18	38
O=C(CSc1nc2ccccc2c(=O)[nH]1)c1cc2ccccc2o1	-4	-6	0	92*	2
CC1CC(=O)Nc2ccccc2N1S(=O)(=O)c1cn(C)cn1 (configuration not stated)	9	-6	-1	121*	4
O=C(c1cc2ccccc2s1)N1CCN(C(c2ccccc2)c2ccccc2)CC1	-1	-8	0	83*	-19
Cc1ccc(S(=O)(=O)C[C@H]2O[C@@H](n3cc(I)c(=O)[nH]c3=O)C[C@@H]2O)cc1	6	5	0	0	15
Cc1nc(-c2noc(-c3ccc(C(F)(F)F)cc3)n2)cs1	5	0	0	14	-3
COc1ccc(SCCc2nnc(-c3ccccc3)o2)cc1	0	1	0	10	4
CC1(C)CC(=O)c2c(SCCOC(=O)c3ccccc3Cl)sc(C#N)c2C1	-18	0	0	97*	-14
Cc1[nH]n(C)c(=O)c1N=Nc1ccc2c(c1)COCO2	-1	3	0	-3	9
N#Cc1c(Cl)c(Cl)c(Cl)c(Cl)c1C#N	-22	-3	-1	110*	28
Cc1nn(CNC(=O)Nc2ccc(F)cc2F)c(C)c1Br	0	0	-1	-5	-16
CS(=O)(=O)Cc1noc(-c2cc(C(F)(F)F)cc(C(F)(F)F)c2)n1	-7	3	0	-13	1
O=C(Nc1ccccc1)Nc1nnc(C(F)(F)F)s1	-25	5	0	109*	32
COCCOc1ccc([N+](=O)[O-])cc1C(=O)O	6	1	nt	-6	7
COc1ccc(C(=O)CSc2n[nH]c(=O)n2Cc2ccco2)cc1	-1	3	2.2*	3	0
CC(=O)c1ccc(Cl)c(NS(=O)(=O)c2cc(Cl)c(Cl)cc2Cl)c1	1	7	1	65	7
N/C(=N\OC(=O)c1cccc(Cl)c1)c1cccc(C(F)(F)F)c1	-2	-2	0	99*	4
Cc1c(N=NC2=C(O)CC(C)(C)CC2=O)cc2c(c1[N+](=O)[O-])C(C)(C)CC2(C)C	-6	0	-1	55	-14
N#Cc1cccc(C#N)c1Oc1ccc(S(=O)(=O)Nc2ccccc2)cc1	-7	29	nt	10	-4
Cc1ccccc1/C(N)=N/OC(=O)c1ccc(C(C)(C)C)s1	3	3	0	103*	11
SMILES	TLR4-MyD88 inh	PME-1 Maybridge	NOTCH agonist	S1P1 agonist	OPRK1 antag MB
CCSC1=NCN(Cc2cccs2)CN1	5	1	-1	-22	5
Nc1ccc(C(=O)O)c2c(C(=O)O)cccc12	1	49*	0	-5	38
COc1ccc(-c2nc3cc4c(cc3o2)Oc2ccccc2N4)cc1	29	6	0	57	79*
Cc1c(C)n(Cc2ccc(Br)cc2)c(=O)n(Cc2ccc(Br)cc2)c1=O	3	2	0	102*	-1
Cc1nnsc1C(=O)NCc1cc(F)cc2c1OCOC2	5	8	-1	4	12
CSC(=CC(=O)c1ccccn1)SC	2	1	0	3	-9
N/C(=N\OC(=O)Nc1cccc(C(F)(F)F)c1)C1CSCCS1 (configuration not stated)	-18	1	-1	-7	10
COc1cc2c(cc1OC)C(C)N(C(=O)c1sc3ccccc3c1Cl)CC2 (configuration not stated)	-13	52*	-6	-6	1
FC(F)(F)c1cccc(Nc2nnc(-c3cccnc3)s2)c1	-4	1	0	0	-16
N/C(=N\OC(=O)c1cccc(C(F)(F)F)c1)c1ccc(OCC(F)(F)F)nc1	0	-3	-1	84*	-12
COc1ccc(Br)c(C(=O)/C(C#N)=C/c2ccc(N(C)C)cc2)c1	-8	8	0	1	-8
O=[N+]([O-])c1cc(Cl)c(N2CCOCC2)cc1N1CCOCC1	6	-4	6.3*	-18	-11
CC1(C)OC(=O)C(=Cc2c[nH]c3ccccc23)C(=O)O1	2	5	-1	6	-1
O=C(NNC(=S)Nc1cccc(C(F)(F)F)c1)c1sc2ccccc2c1Cl	-1	-22	0	96*	-1
N#Cc1c(Cl)cccc1I	3	7	-1	5	9
Cn1c(-c2ccccn2)n[nH]c1=S	3	1	0	88*	-15
COC(=O)c1conc1C(C)(C)C	13	0	0	-1	2
CC(C)(C)C(=O)OCc1nc(-c2ccc3c(c2)OCO3)cs1	11	0	0	92*	4
Cn1cnc(S(=O)(=O)Nc2ccccc2SCCS(=O)(=O)c2ccc(Cl)cc2)c1	-2	11	0	0	6
O=S(=O)(Cc1ccc(F)cc1)Cc1noc(-c2ccc(F)cc2Cl)n1	1	1	2.3*	-6	-16
Cn1nc(C(C)(C)C)cc1C(=O)O/N=C(\N)c1ccccc1	-13	0	0	72	9
CN(C)c1ccc2nsnc2c1[N+](=O)[O-]	5	3	0	0	2
O=C(CSc1nnc(-c2ccc(C(F)(F)F)cc2)o1)c1ccc(F)cc1	5	-2	0	-5	9
FC(F)(F)c1nnc(Nc2cccnc2)s1	5	4	4.5*	-8	16
O=C(CN1CCCN(c2ncc(C(F)(F)F)cc2Cl)CC1)Nc1c(F)cccc1F	11	23	0	2	-16
SMILES	TLR4-MyD88 inh	PME-1 Maybridge	NOTCH agonist	S1P1 agonist	OPRK1 antag MB
O=[N+]([O-])c1c(Sc2ccc(Cl)cc2)ccc2nsnc12	-26	7	-1	-6	69*
O=C(NNC(=O)c1cncc(C#Cc2ccccc2)c1)c1ccccc1	-4	2	0	1	-6
Cc1csc(-c2nc(-c3ccc(C(F)(F)F)cc3)no2)c1	1	-2	-4	86*	-4
CCCc1cnc(N2CCN(S(=O)(=O)c3sc4ccc(Cl)cc4c3C)CC2)nc1	1	2	-1	1	2
Cc1nc(C)c(-c2nnc(-c3ccc(C(F)(F)F)cc3)o2)s1	3	-1	0	88*	-1
S=C(NNc1nccc(-c2cccnc2)n1)Nc1ccccc1	-4	3	0	3	10
CC(C)(C)C(=O)OCc1nc(-c2cc(-c3ccccc3)no2)cs1	nt	-3	-1	21	5
